# Screening results from PubChem BioAssay.
# KCNQ2 inh = inhibitors of rat KCNQ2 potassium channel. AID 2156. 310,000 tested, 1.1% active. B-score at 10 µM. CHO-K1 KCNQ2, FluxOR thallium flux, 20 min; stronger effect = lower value;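 active = fluorescence ratio B-score at most minus 3 library SDs, with starting brightness B-score within 2 library SDs, cut at about -5.5 in these data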
# Target sequence (O88943 whole entry, looked up): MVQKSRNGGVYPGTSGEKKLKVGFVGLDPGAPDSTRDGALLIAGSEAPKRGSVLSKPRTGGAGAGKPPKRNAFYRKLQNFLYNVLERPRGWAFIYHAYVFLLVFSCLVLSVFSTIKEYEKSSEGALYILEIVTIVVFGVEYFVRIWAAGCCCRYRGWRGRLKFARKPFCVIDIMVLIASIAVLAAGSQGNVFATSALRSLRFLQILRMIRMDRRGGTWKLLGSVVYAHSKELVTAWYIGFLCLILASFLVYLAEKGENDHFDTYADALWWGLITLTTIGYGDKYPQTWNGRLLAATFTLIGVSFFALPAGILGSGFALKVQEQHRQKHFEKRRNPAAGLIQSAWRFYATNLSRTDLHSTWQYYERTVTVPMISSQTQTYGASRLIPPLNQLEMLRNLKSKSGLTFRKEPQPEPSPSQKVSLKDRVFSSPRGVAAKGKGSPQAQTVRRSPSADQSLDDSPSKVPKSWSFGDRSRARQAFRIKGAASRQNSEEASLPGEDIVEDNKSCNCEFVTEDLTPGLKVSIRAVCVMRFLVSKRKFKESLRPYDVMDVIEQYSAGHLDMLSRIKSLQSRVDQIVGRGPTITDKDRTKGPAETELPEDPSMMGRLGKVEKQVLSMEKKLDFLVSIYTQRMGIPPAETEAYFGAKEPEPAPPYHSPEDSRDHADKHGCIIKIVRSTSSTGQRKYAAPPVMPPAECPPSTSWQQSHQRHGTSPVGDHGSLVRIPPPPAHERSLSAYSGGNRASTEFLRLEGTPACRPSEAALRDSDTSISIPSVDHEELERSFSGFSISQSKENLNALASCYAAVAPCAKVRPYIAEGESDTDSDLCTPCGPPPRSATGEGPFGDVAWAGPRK
# KCNQ2 pot = enhances the rat KCNQ2 potassium channel; O88943; CHO-K1 KCNQ2, FluxOR thallium flux fluorescence; stronger effect = higher value; B-score at 10 µM; 310,000 tested, 0.54% active; AID 2239;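 active = fluorescence ratio B-score at least 3 SD of library B-scores, with initial fluorescence B-score within 3 of them, cut at about 5.3 in these data; same plate scores as AID 2156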;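 note: B-score of peak minus minimum over baseline fluorescence ratio after K+ and Tl+ stimulus; positive B-score means potentiation of KCNQ2 with more thallium influx and brighter signal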
# Active calls of the source: *; i = inactive; x = not tested or not shown. Compounds with a hit are over-represented: about 1.6% of the library has one in this group of screens.
SMILES,KCNQ2 inh,KCNQ2 pot
CCCC(=O)N1c2ccccc2C(=C2SC(C(=O)OC)=C(C(=O)OC)S2)C(=S)C1(C)C,-7.9*,-7.9
Cc1cccc(C)c1OCc1cc(C(=O)N2CCC(C3CCCCC3)C2)no1 (stereo not drawn),i,x
CCSc1nc(=S)cc(C)[nH]1,i,13*
O=C(C[n+]1cc(Br)cc(Br)c1)c1ccc(Cl)cc1,i,x
O=C(NC(=S)NCc1ccc(-c2nc3ccccc3s2)cc1)c1ccco1,i,0.1
O=[N+]([O-])c1ccc(Nc2ccccc2F)nc1,i,5.3*
Cc1ccc(-c2csc(NC(=O)c3ccc4c(=O)n5c(nc4c3)CCCCC5)n2)cc1,i,0.81
Cc1ccc2nc(N/N=C/c3ccccc3C#N)nc(-c3ccccc3)c2c1,-6*,-6
O=C(Cc1ccccc1)Nc1ccnn1C1CCN(Cc2nccs2)CC1,i,x
CC1(C)CC(=O)C(C(C2=C(O)CC(C)(C)CC2=O)c2cccnc2)C(=O)C1 (stereo not drawn),i,0.16
COc1ccc(NC(=O)c2ccco2)c(NC(=O)c2ccc([N+](=O)[O-])cc2)c1,i,1.6
C=CCN1C(=O)/C(=C\c2ccco2)C(C(=O)OC)=C1C,i,0.71
Cc1cccc(NC(=O)c2nc(-c3ccccc3)n(-c3ccccc3)n2)c1C,-8.2*,-8.2
CCOc1ccc(OCCC(=O)OCC(=O)Nc2ccc(N3CCOCC3)cc2)cc1,i,0.66
O=C(CCC(=O)c1cccs1)NCc1cccc(C(F)(F)F)c1,-6.4*,-6.4
Cc1ccc(C)c(S(=O)(=O)N2CCN(C(C)C(=O)Nc3ccccc3-c3ccccc3)CC2)c1 (stereo not drawn),-5.8*,-5.8
COc1ccc2nc(N3C(=O)/C(=C/c4ccccc4)NC3=S)sc2c1,i,23*
CCOc1ccc(C2C(C(=O)c3cccs3)=C(O)C(=O)N2CCN2CCOCC2)cc1 (stereo not drawn),i,x
O=C(NC(=S)Nc1nc2ccccc2s1)c1ccco1,i,8.1*
O=C(c1ccccc1)c1sc(N2CCCCCC2)nc1-c1ccccc1,-6.2*,-6.2
CC(C(=O)c1ccc(Br)cc1)[n+]1cccc2ccccc21 (stereo not drawn),i,x
CN(C)c1ccc(/C=C(\C#N)C(=O)c2ccccc2)cc1,i,1.3
Cc1c(Cl)cccc1NC(=O)CSc1ncnc2c1cnn2CCc1ccccc1,i,x
CCC1CCCCN1C(=O)COc1c(Br)cc(Br)c2cccnc12 (stereo not drawn),-7.8*,-7.8
O=C(CCN1C(=O)C2CCCCC2C1=O)NNC(=O)c1cccc(Cl)c1 (stereo not drawn),i,0.27
SMILES,KCNQ2 inh,KCNQ2 pot
O=C(O)CCc1ccc(-c2ccc(F)cc2)n1CC(=O)O,i,x
COc1cc(C(=O)OC2CC3CCC2(C)C3(C)C)ccc1OC(C)=O (stereo not drawn),-5.7*,-5.7
COc1ccc(CNCC(O)(c2ccc(Cl)cc2)c2ccc(Cl)cc2)cc1OC,i,x
O=C(CS(=O)(=O)c1ccc(Cl)cc1)NCCS(=O)(=O)c1ccc(Cl)cc1,i,1.6
Cc1ccc(-n2c(C)cc(C(=S)N3CCOCC3)c2C)cc1C,-7.4*,-7.4
Cc1ccc(S(=O)(=O)N2Cc3ccccc3CC2C(=O)Nc2ccc3c(c2)OCO3)cc1 (stereo not drawn),-5.6*,-5.6
Cc1ccc(C(=O)Oc2cccnc2)cc1[N+](=O)[O-],i,6.1*
COc1ccccc1-n1c(-c2ccccc2)c[n+]2c1CCc1ccccc1-2,i,x
CCOC(=O)N1CC=C2C(C#N)=C(N)C(C#N)(C#N)[C@H](c3cccs3)C2C1 (stereo partly drawn),i,x
CC(C)NC(=O)CSc1nc2ccccc2n1CC(=O)N(C(C)C)C(C)C,i,0.34
C#CCOCCOCCOCCNc1nc(N2CCN(C(=O)C(Cc3cc4ccccc4[nH]3)n3cc(C(N)Cc4ccc(O)cc4)nn3)CC2)nc(N2CCN(C(=O)C(Cc3cc4ccccc4[nH]3)n3cc(C(N)Cc4ccc(O)cc4)nn3)CC2)n1 (stereo not drawn),i,0.63
CCc1ccc2[nH]c(=O)c(C(c3nnnn3CC3CCCO3)N3CCCc4ccccc43)cc2c1 (stereo not drawn),i,7.2*
O=C(OCc1cccc([N+](=O)[O-])c1)c1cnccn1,i,1.6
COCCNC(=S)N1CCc2cc(OC)c(OC)cc2C1COc1ccc(C(C)C)cc1 (stereo not drawn),i,x
CCOC(=O)CC1(NC(=O)c2cc(COc3cccc(OC)c3)on2)CCCCC1,-7*,-7
COc1cccc(N2CCN(S(=O)(=O)c3ccc(-c4cnc(C5CC5)o4)cc3)CC2)c1,i,0.13
Cc1ccc(SCCSc2nc(C)cc(=O)[nH]2)cc1,i,1.6
CCCN(CCC)C(=O)Cn1c(=O)c2ccccc2n2c(=S)sc(-c3ccccc3C)c12,-6.8*,-6.8
CCOC(=O)C1=C(C)NC(=O)NC1c1ccc(-c2ccc(Cl)cc2)o1 (stereo not drawn),i,0.05
CCC(=O)N(CCC1(c2ccccc2OC)CCOC(C(C)C)C1)Cc1ccco1 (stereo not drawn),-5.8*,-5.8
Cc1ccc(C)c(CN2CCC(CNC(=O)Nc3ccc(F)c(Cl)c3)CC2)c1,i,0.87
Cc1ccc(Cl)c(OC(=O)Cn2cnc3c2c(=O)n(C)c(=O)n3C)c1,i,0.05
Cc1cc(C(=O)NC2CCCCC2C)c2ccccc2n1 (stereo not drawn),i,x
S=C(NCc1cccnc1)Nc1ccc(Oc2ccc(Cl)cc2)cc1,i,x
CC1=NN(C(N)=S)C(=O)C1N=Nc1ccccc1Cl (stereo not drawn),i,x
SMILES,KCNQ2 inh,KCNQ2 pot
CCS(=O)(=O)c1ncc(Cl)c(C(=O)Nc2ccc(S(=O)(=O)N(C)c3ccccc3)cc2)n1,i,x
O=C(O)c1ccc(NC(=S)N2CCCCC2)cc1,i,0.58
CCOc1ccccc1N1CCN(Cc2c(C)n(C)n(-c3ccccc3)c2=O)CC1,i,0.6
O=C(O)c1ccccc1Nc1cc(Cl)c2nonc2c1[N+](=O)[O-],i,0.04
CCCC[C@@H]1C[C@H]1[C@@H](NC(=O)c1cccs1)c1ccc(Cl)cc1,-8*,-8
COC(=O)c1ccccc1NC(=O)c1nc(S(=O)(=O)Cc2ccccc2)ncc1Cl,i,x
O=C(CN1CCN(C(=O)C2CCCO2)CC1)Nc1cc(C(F)(F)F)ccc1Cl (stereo not drawn),i,0.01
CCC(C)(C)NC(=O)CSc1nc(Cc2ccccc2)nc2ccccc12,-6.3*,-6.3
Cc1ccc(C(=O)NN2C(=O)C3C4c5ccccc5C(c5ccccc54)C3C2=O)cc1 (stereo not drawn),i,0.44
Cc1nn(Cc2ccc(C(=O)N3c4ccc(F)cc4CCC3C)o2)c(C)c1Br (stereo not drawn),-7.6*,-7.6
CCn1c(=O)cc(SCC(=O)NCC2CCCO2)c2ccccc21 (stereo not drawn),i,1.1
CCOC(=O)Cc1nnc(NC(=O)CCc2ccccc2)s1,i,x
Cc1cc(O)ccc1N1C(=O)c2cccc3cc([N+](=O)[O-])cc(c23)C1=O,i,x
O=[N+]([O-])c1ccc(C2CCCC/C2=N/OCc2ccc(F)cc2)c([N+](=O)[O-])c1 (stereo not drawn),i,x
CCOc1cc(-c2cn(S(=O)(=O)c3cccc4nsnc34)nc2N)cc(OCC)c1OCC,-6.3*,-6.3
COc1cc(CNc2ncc(-c3ccc(Cl)cc3)n2C)cc(OC)c1OC,i,x
C=CCN1CCN(C(=O)CCc2ccccc2)CC1,i,0.35
Cc1ccc2cc(CN(Cc3cccs3)C(=O)c3ccco3)c3nnnn3c2c1C,-6*,-6
CC(C)CCN1CC(=O)N2Cc3[nH]c4ccccc4c3C[C@H]2C1=O,-7.2*,-7.2
COc1ccc(CNc2nc3nc(C)cc(C)n3n2)cc1OC,i,0.53
O=C(CN(Cc1ccccc1F)S(=O)(=O)c1ccc(Cl)cc1)NCCC1=CCCCC1,i,x
